Compounds without any hit were thinned out: in the full panel of roughly 79,000, 15% have a hit. A number with no mark means an inactive call. Activity calls are given as the source filed them. Cut-off read from the data, not from the text of the source: active = growth inhibition above about 70%; inactive = the rest.
How the values were obtained:
[1] = NCI Yeast Anticancer Drug Screen. Data for the rad50 strain (AID 155);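 note: 0% = growth of vehicle-only cultures of the same strain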; settings: S. cerevisiae rad50 strain growth inhibition; at 50.0 µM; active compounds read high
Procedure, shortened: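 Growth of the mutant yeast was measured after compound exposure and referenced to vehicle-treated cultures.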

[2] = NCI Yeast Anticancer Drug Screen. Data for the mec2-1 strain (AID 157); settings: S. cerevisiae mec2-1 strain, at 50.0 µM, active compounds read high
Procedure, shortened: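 Compounds were applied to mec2-1 yeast cells. Their growth was then compared with that of vehicle-treated cultures to give growth inhibition.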

[3] = NCI Yeast Anticancer Drug Screen. Data for the sgs1 mgt1 strain (AID 161);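 note: 0% = growth of cultures given vehicle only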; settings: S. cerevisiae sgs1 mgt1 strain, at 50.0 µM, active compounds read high
Procedure, shortened: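 Growth of a repair-deficient yeast mutant was monitored after compound treatment and expressed as inhibition relative to vehicle-treated cultures.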

[4] = NCI Yeast Anticancer Drug Screen. Data for the cln2 rad14 strain (AID 165);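 note: 0% = growth equal to vehicle treated cultures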; settings: S. cerevisiae cln2 rad14 strain, at 50.0 µM, active compounds read high
Procedure, shortened: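 Strain: cln2 rad14 yeast, altered in cell cycle control and DNA damage repair. Read-out: growth inhibition vs vehicle.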

[5] = NCI Yeast Anticancer Drug Screen. Data for the bub3 strain (AID 167); settings: S. cerevisiae bub3 mutant strain, at 50.0 µM, active compounds read high
Procedure, shortened: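 Whole-cell yeast assay. The mutant strain was incubated with compounds, and growth inhibition was determined by comparison with vehicle-treated cells.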

[6] = NCI Yeast Anticancer Drug Screen. Data for the mlh1 rad18 strain (AID 175); settings: S. cerevisiae mlh1 rad18 strain growth inhibition; at 50.0 µM; active compounds read high
Procedure, shortened: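 A repair-deficient yeast strain is exposed to test compound, and growth is scored relative to vehicle-treated controls.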

Row | Structure (SMILES) | growth inhibition [1] | growth inhibition [2] | growth inhibition [3] | growth inhibition [4] | growth inhibition [5] | growth inhibition [6]
1 | COc1ccccc1-n1c(C)nc2ccccc2c1=O | -5% | -19.6% | 6.2% | 2.8% | 19.7% | 4.8%
2 | O=c1[nH]c(=O)[nH]c(=O)[nH]1 | 25.6% | -16.1% | -12.9% | -42.8% | 1.1% | 27.6%
3 | CCN(CC)C(=O)CCNC(C)Cc1c[nH]c2ccccc12 (stereo unspecified) | -4.1% | -13.7% | 39.9% | 22.1% | 8.85% | -37.5%
4 | C=CC1CN2CCC1CC2C(O)c1ccnc2ccccc12 (stereo unspecified) (tested in a mixture with another compound) | -3.9% | -17.1% | -5.4% | -4.05% | -1.4% | 1.75%
5 | CC(C)=CCC/C(C)=N\N=C(N)N | 5.35% | -8.65% | -13.2% | -20.5% | -2.8% | -15.6%
6 | NC(=O)CCl | 6% | -0.8% | -2.6% | -1.45% | 12.4% | -12.9%
7 | CC(=O)[CH-]C(C)=O.O=[N+]([O-])O.[NH-]C1CCCCC1[NH-].[Pt+4] (stereo unspecified) | 97.2% (active) | 98.5% (active) | 94.3% (active) | 98% (active) | 98.8% (active) | 94.8% (active)
8 | CCOP(=O)(OCC)O/N=C(/c1ccccc1)C(C)C | 25.4% | 4.85% | 19.9% | 10.3% | -0.1% | 2.4%
9 | O=P(Nc1ccc2ccccc2c1)(Nc1ccc2ccccc2c1)N(CCCl)CCCl | -4.3% | -3.5% | 4.7% | 4.2% | -12.3% | -12.8%
10 | SCc1ccccc1.[Cu+2] | -1.4% | -15.9% | -0.45% | -35.1% | -50.7% | -2.75%
11 | COc1ccc2c(c1)C13CCCCC1C(C2)[N+](C)([O-])CC3 (stereo unspecified) | -6.8% | -19.1% | 6.35% | -38.1% | -10.9% | 4.95%
12 | COc1cc(CC(N)c2ccccc2)ccc1O (stereo unspecified) | -7.65% | 2.45% | 11.8% | -20.8% | 2.1% | -18.8%
13 | Cc1cc(S(=O)(=O)F)ccc1NC(=O)NCc1ccc(N2C(N)=NC(N)=NC2(C)C)cc1 | -6.25% | -18% | -3.95% | -37.7% | -9.4% | -8.3%
14 | CCOP(=O)(OCC)C(=O)N(CC)CC | 12.2% | 21.9% | 10.6% | 7.15% | 20.8% | 1.45%
15 | N#CC(CCN1CCC(Nc2ccccc2)(c2nnnn2C2CCCCC2)CC1)(c1ccccc1)c1ccccc1 | -13.8% | -16.6% | 3.75% | -5.15% | 4.05% | -21.6%
16 | CCCCCCCCCCCCCCCCP(=O)(O)OP(=O)(O)OCC1OC(n2cnc3c(N)ncnc32)C(O)C1O (stereo unspecified) | 58.3% | 53.2% | 88.2% (active) | 58.6% | 44.6% | 80.3% (active)
17 | Cn1cnnc1[N+](=O)[O-] | 1.75% | 5.85% | -11.4% | -1.1% | 3.25% | 15.7%
18 | CCOC(=O)/C(=C\c1ccc(Cl)cc1)[Se]c1ccccc1 | 56.9% | 5.7% | 28.9% | 20.6% | 11.3% | 43%
19 | CCc1ccc([N+](=O)[O-])cc1 | -9.25% | -12% | -19.7% | -29.4% | 1.35% | 10.5%
20 | OC1CCN(C2(c3ccccc3)CCCCC2)CC1 | -13.9% | 1.45% | -1.85% | -4.25% | -6.1% | 0.15%
21 | CCOC(=O)C(Cc1c[nH]c2ccccc12)NC(=O)/C=C/N(CCCl)CCCl (stereo unspecified) | 9.25% | 9.95% | 17% | 0.25% | -14.5% | 22.2%

Row | Structure (SMILES) | growth inhibition [1] | growth inhibition [2] | growth inhibition [3] | growth inhibition [4] | growth inhibition [5] | growth inhibition [6]
22 | CNC(=O)Oc1cccc(N)c1 | 5.35% | -1.1% | 5.85% | 7.3% | -22.1% | -0.05%
23 | O=c1[nH]cc(Cn2cccc3c(=O)ncnc2-3)c(=O)[nH]1 | 14.9% | 5.05% | -4.45% | -43.5% | -16.7% | -5.7%
24 | C1=C[N-]c2c3c(ccc2=C1)=CC=C[N-]3.C1=C[N-]c2c3c(ccc2=C1)=CC=C[N-]3.C1=C[N-]c2c3c(ccc2=C1)=CC=C[N-]3.[Co+3].[O-][Cl+3]([O-])([O-])O | -8.95% | -16.4% | -22.8% | -26.1% | -1.15% | 8.2%
25 | CC1(C)CN=C(NN=C(/C=C/c2ccc(C(F)(F)F)cc2)/C=C/c2ccc(C(F)(F)F)cc2)NC1 | 21.6% | 10.4% | 15.3% | 20.2% | 32.2% | 46.8%
26 | COC(=O)/C=C/c1ccc(Cl)cc1 | -7% | -1.8% | 0.5% | -36.5% | -10.2% | -7.4%
27 | Clc1ccc(C(Cl)(Cl)Cl)c(Cl)c1 | 9% | 6.35% | -9.3% | -15.8% | 17.9% | 20.4%
28 | CCCCCC(=O)c1c(O)cc2c(c1O)C(=O)c1c(O)cc(O)cc1C2=O | 10.2% | 2.25% | 6.1% | 10.3% | 8.35% | -5.7%
29 | O=C(COc1cccc(Cl)c1Cl)Nc1ccc[n+](Cc2ccc(S(=O)(=O)F)cc2)c1 | 20.4% | 0.15% | -5.45% | 31.2% | 7.4% | 28.6%
30 | C[N+]12CCC(c3ccccc3)(CC1)C(O)C2 (stereo unspecified) | -14.6% | -4.75% | 2.1% | -5.15% | 2.8% | 8.1%
31 | CCNC1CCCCC1 | 26.3% | -5.45% | -14.2% | 29.1% | -19.1% | 20.1%
32 | O=NC1C(=O)NC(=O)NC1=O | 1.75% | -5.85% | 3.45% | 14.7% | 11.7% | -3.65%
33 | N#Cc1ccc([N+](=O)[O-])cc1 | -1.15% | 9.25% | 1.7% | 1.2% | -43.8% | -43.9%
34 | CN(C)C(=O)Sc1cc(Cl)c(S(=O)(=O)F)cc1Cl | 9.45% | 6.8% | 10.7% | 8.9% | 3.35% | 14.9%
35 | Oc1ccc(Br)cc1 | 1.15% | -18.1% | -14.4% | -14.3% | -15.1% | -6.5%
36 | O=C(CCl)Oc1ccccc1 | -47.1% | -33.5% | -27.1% | -10.8% | -59.5% | -28.1%
37 | CCC1(CCO)C(=O)NC(=O)NC1=O | -1.6% | -48.9% | -0.4% | -12.2% | -14.8% | -2.7%
38 | COc1cccc2c1C(=O)c1c(O)c3c(c(O)c1C2=O)C[C@@](O)(C(=O)CO)C[C@@H]3OC1CC(N2CCOCC2C#N)C(O)C(C)O1 (stereo partly specified) | 90.1% (active) | 91.2% (active) | 92.4% (active) | 89.8% (active) | 90.5% (active) | 91% (active)
39 | Cc1ccc(NN=O)nc1 | -13.9% | 3.15% | -3.9% | 15.2% | -10.6% | -13.8%
40 | CC[N+](CC)(CC)CC.N#CC(C#N)=C([SH2+])[SH2+].N#CC(C#N)=C([SH2+])[SH2+].[Co+2] | 95.3% (active) | 95.8% (active) | 56% | 94.5% (active) | 98.9% (active) | 98.7% (active)
41 | CC1(C)N=C(N)N=C(N)N1c1cccc(CCCCc2ccc(S(=O)(=O)F)c(Cl)c2)c1 | 99.5% (active) | 99.7% (active) | 99.5% (active) | 99.4% (active) | 99.3% (active) | 99.7% (active)

Reference: PubChem BioAssay (NCI)
